Screening results from PubChem.
UGM FP inh: Mtb UDP-galactopyranose mutase inhibition | P9WIQ1 | purified UGM, fluorescence polarization probe displacement | inhibition, % at 10 µM | 320,000 compounds, 0.06% hits; in the data active = inhibition above about 10%, passing the limit was not always enough; inconclusive = no clear call, values can overlap the other calls
RecA intein inh: Mtb RecA intein splicing inhibition | P9WHJ3 | cell-free RecA intein splicing, fluorescence | inhibition, % (test concentration not listed) | 290,000 compounds, 0.75% hits | AID 2221; in the data active = inhibition above about 30%; inconclusive = no clear call, values can overlap the other calls;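 note: 0% = vehicle wells and 100% = reference inhibitor control wells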
Rv3671c inh: inhibitors of M. tuberculosis serine protease Rv3671c. P9WHR9. inhibition, % at 5.96 µM. 320,000 compounds, 0.048% hits; in the data active = inhibition above about 38%;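 note: extracellular domain of Rv3671c used as enzyme; 0% = enzyme with DMSO and 100% = no enzyme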
Mtb bLac sens: beta-lactam sensitization of Mtb H37Rv; 330,000 compounds, 0.27% hits; inhibition, % at 25 µM; M. tuberculosis H37Rv growth with meropenem, percent inhibition; call rule not given here;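 note: growth measured after seven days incubation then overnight dye step; 0% = bacteria only wells and 100% = bacteria with antibiotic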
Mtb FBA inh: inhibitors of M. tuberculosis fructose-bisphosphate aldolase; P9WQA3; purified M. tuberculosis FBA, fluorescence read-out; inhibition, % at 1 µM; 360,000 compounds, 2.3% hits; AID 588726; in the data active = inhibition above about 27%;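 note: 0% = vehicle and 100% = reference inhibitor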
Target sequence (P9WQA3 whole entry, looked up): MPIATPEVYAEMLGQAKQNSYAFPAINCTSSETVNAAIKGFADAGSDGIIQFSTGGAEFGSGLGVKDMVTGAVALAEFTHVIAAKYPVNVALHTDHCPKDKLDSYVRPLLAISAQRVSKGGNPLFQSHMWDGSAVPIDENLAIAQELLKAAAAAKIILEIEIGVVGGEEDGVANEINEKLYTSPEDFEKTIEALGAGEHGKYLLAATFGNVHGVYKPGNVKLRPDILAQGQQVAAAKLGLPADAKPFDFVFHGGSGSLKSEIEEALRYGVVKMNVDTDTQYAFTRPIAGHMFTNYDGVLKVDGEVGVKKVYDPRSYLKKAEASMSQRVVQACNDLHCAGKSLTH
GDH-TPI inh: GDH-TPI coupled enzyme inhibition counter-screen; GDH-TPI coupled enzyme counterscreen, NADH absorbance; inhibition, % at 4.8 µM; 360,000 compounds, 1.2% hits; in the data active = inhibition above about 30%;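 note: 0% = DMSO wells and 100% = wells lacking the enzyme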
An asterisk follows results filed as active; i = inactive; u = inconclusive; x = no result given; + = active, no number. Sampled rows, rich in hits. Any-hit rate of the full collection: about 4%.

SMILES	UGM FP inh	RecA intein inh	Rv3671c inh	Mtb bLac sens	Mtb FBA inh	GDH-TPI inh
COc1cc(/C=C2\NC(=S)NC2=O)ccc1OCc1cccc(C(=O)O)c1	3	1	-6	-2	2	32*
COC(=O)c1ccc(OCc2nn[nH]n2)cc1	5	2	-8	-5	0	3
OCCN1CCN(c2ncnc3c2sc2nc(N4CCOCC4)c4c(c23)CCC4)CC1	3	-1	-10	4	20	44*
Cc1cc(/C=N/NC(=O)c2ccncc2)c(C)n1-c1ccccc1	3	x	3	99	0	19
O=C(Nc1ccccc1)NC1CCCCNC1=O (stereo unspecified)	0	1	2	1	-2	-10
CN(C)C1(CNC(=O)Nc2ccccc2)CCCCC1	0	1	-4	3	1	-4
COc1ccc(CCNc2oc(-c3ccc(OC)c(OC)c3)nc2P(=O)(OC)OC)cc1OC	2	-2	12	-7	165*	19
COc1ccc(OC)c(N2C(=O)C(Cl)=C(N3CCOCC3)C2=O)c1	0	70*	-1	73	-6	30
CCOC(=O)c1[nH]c2cc3c(cc2c1NC(=O)CN1CCC(C)CC1)OCO3	-2	1	-11	6	153*	29
COc1ccc(/C=N/NC(=S)NC2CCS(=O)(=O)C2)cc1OC (stereo unspecified)	2	0	-9	6	-3	41*
COC(=O)c1sc(Nc2ccccc2)nc1C	-2	2	-1	8	5	32*
O=C(O)c1ccc(-n2cccc2/C=N\NC(=O)c2cc3cc(Br)ccc3o2)cc1	-1	0	5	54	2	36*
CCOc1ccc(-c2cc(C(=O)O)c3ccccc3n2)cc1	1	0	2	4	+	27
CN(CC(=O)Nc1ncn[nH]1)S(=O)(=O)c1ccc(Br)cc1	2	3	-11	-12	-2	3
COCCCn1c(-c2ccc(Cl)cc2)n[nH]c1=S	-3	0	2	-14	28*	11
CC(OC(=O)/C(C#N)=C/c1ccco1)C(=O)N(C)c1ccccc1 (stereo unspecified)	0	x	-7	-6	-5	32*
O=C(O)CN1C(=O)/C(=C\c2ccc(OC(=O)c3ccco3)cc2)SC1=S	-1	30*	-1	3	-4	11
CN(C)c1ccc2cc(S(=O)(=O)O)cc(O)c2c1	x	x	x	x	169*	15
COC(=O)C(C)NC(=O)CNS(=O)(=O)c1ccc(F)cc1 (stereo unspecified)	-1	4	-4	3	3	2
CCN1C(=S)N[C@@H](c2cccs2)C(C(=O)OC)=C1C	0	0	-3	-3	0	16
Cc1ccc2nc(-c3ccc4c(c3)NC(=O)CO4)cn2c1	-1	1	0	15	14	15
CC1(C(=O)NCC2CC2)CCN1C(=O)C1(c2ccccc2)CC1 (stereo unspecified)	x	x	x	x	2	-4
CC(C)Cn1c(/C=N/Nc2nc3ccccc3[nH]2)nc2ccccc21	x	2	x	x	-2	22
COc1cc(OC)c(NC(=O)c2ccco2)cc1Cl	-2	6	1	6	1	14
COc1ccc(OC)c2c(C)cc(N3CCCN(C)CC3)nc12	-2	0	3	-2	31*	-1
SMILES	UGM FP inh	RecA intein inh	Rv3671c inh	Mtb bLac sens	Mtb FBA inh	GDH-TPI inh
CC(=O)N1CCc2cc(S(=O)(=O)C(C)CC(=O)NCc3ccco3)ccc21 (stereo unspecified)	x	x	x	x	-3	1
CC1C2CCC(C2)C1OC(=O)c1ccccc1C(=O)O (stereo unspecified)	x	x	x	x	0	2
COc1ccc(-c2ccnc3c(C#N)cnn23)cc1	-1	-17	2	3	171*	13
Cc1ccc2[nH]c3c(N4CCc5ccccc5C4)ncnc3c2c1	0	7	4	99	9	17
CC(C)CNC(=O)C1(C)CCCN1C(=O)C(C)(C)Oc1ccc(Cl)cc1 (stereo unspecified)	x	x	x	x	3	15
Cc1cc(C)c(S(=O)(=O)N2CCCCC2CCNC(=O)C(=O)NCc2ccccn2)c(C)c1 (stereo unspecified)	-1	1	0	-1	-1	6
COc1ccc(/C=C2/SC(=S)N(CCCC(=O)Nc3ccc(O)cc3)C2=O)cc1	0	9	-6	82	-7	13
Cc1ccc(/C=N/NC(=O)c2ccco2)s1	2	-2	1	-9	-4	38*
O=C(N/N=C/c1cccn1-c1ccc([N+](=O)[O-])cc1)c1cccnc1	-2	-6	2	1	-8	53*
COc1ccc(/C=N\N=C2/SC(CC(=O)O)C(=O)N2c2ccc(O)cc2)cc1OC (stereo unspecified)	1	-1	-2	4	0	44*
Cn1c(=O)c2c(O)c(C=Nc3ccc(F)cc3)c(=O)n(C)c2n(C)c1=O	-2	-4	7	-1	x	x
CC(C)(C)c1ccc(NC(=O)c2cc(C3CCCN(C(=O)CCc4ccccc4)C3)on2)cc1 (stereo unspecified)	x	x	x	x	6	6
COc1ccc(C(=O)/C(=C\c2ccco2)N2C=CC=CC2=C(C#N)C#N)cc1	0	14	-16	7	-2	51*
COc1ccc(C2C=C(c3cccs3)Nc3nc(CCCO)nn32)cc1 (stereo unspecified)	29*	x	-5	-6	x	x
O=C(c1ccc(N2CCN(C3CC(=O)N(Cc4cccs4)C3=O)CC2)cc1)c1cccnc1 (stereo unspecified)	1	-1	10	-2	-5	33*
COc1cc(C2C(C#N)=C(N)Oc3n[nH]c(-c4ccncc4)c32)cc(OC)c1OC (stereo unspecified)	3	-4	-8	-2	2	4
N#Cc1nc(-c2cccs2)oc1NCCN1CCOCC1	-4	-2	1	-9	195*	32*
Cc1ccc(NC(=S)N/N=C/c2c(Cl)cccc2Cl)c(C)c1	-3	7	-29	-1	-1	10
CC(/C=N\NC(=O)CN1CCN(Cc2ccccc2)CC1)=C\c1ccco1	-1	2	-11	-4	-6	53*
CCS(=O)(=O)c1nc(S(=O)(=O)c2ccc(C)cc2)c(N2CCCCCC2)s1	x	x	x	x	-2	17
COc1ccc(-n2nc(C(=O)NCC(=O)NCC3CCCO3)c3ccccc3c2=O)c(OC)c1 (stereo unspecified)	-3	-2	3	-2	1	2
O=C(N/N=C\C=C\c1ccc2c(c1)OCO2)c1ccc(F)cc1	1	0	18	0	6	30
CCN(CC)c1ccc(C=Nc2ccc(N(C)C)cc2)c(O)c1	0	-3	-24	-5	-3	54*
COc1ccc(/C=N/N=C2/NC(=O)C(CC(=O)O)S2)cc1OCc1ccc(Cl)cc1 (stereo unspecified)	2	-10	3	3	-4	57*
Cc1cc(O)c(C(C)C)cc1N=Cc1ccc(N(C)C)cc1	x	x	x	x	-1	46*
CC1CCN(C(=O)c2ncn3c2c(=O)[nH]c2ccc(Br)cc23)CC1	x	x	x	x	-1	3
Nc1cc(-c2ccccc2)n2c(n1)nc1ccccc12	-5	-11	2	-6	4	2
